The values below come from PubChem BioAssay.

The nature of test [1]: inhibitors of TNFa-induced NFkB p65 translocation, primary screen, imaging, HUVEC, MLSMR starter and 10KST1 sets (AID 438;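 active = inhibition above 20% together with a positive visual image hit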;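 also: compound added about 3h40 before a 20 min TNFalpha stimulation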;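 as to inhibition: signal is the nuclear over cytoplasmic p65 intensity ratio per well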). As to conditions: HUVEC TNFa-induced p65 nuclear translocation; cell count: measured here: nuclei count (cytotoxicity indicator), at 2.08 µM; inhibition: at 2 µM, stronger effect = higher value, 0% TNFa-plus-vehicle, 100% no-TNFa wells.
Test [2] is described as follows: reduction of polyQ htt aggregates in cells – imaging, exon1htt(103Q)mCFP cells, high-content imaging, primary screen (AID 483;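 active = visual image review flags a hit and inhibition of aggregation exceeds 20%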;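 also: compound exposure lasted 3 days before fixation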;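 as to nuclei count: percent of the per-plate median nuclei count of sample wells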). As to conditions: exon1htt(103Q)mCFP cell line, aggregate imaging, at 2 µM; inhibition of aggregation: stronger effect = higher value; nuclei count: measured here: cell count, toxicity.
The nature of test [3]: endothelial E-selectin expression blockers – imaging, HUVEC, immunofluorescence, MLSMR starter and 10KST1 sets, primary screen (AID 487).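 As to inhibition: signal is fraction of cell area covered by stained E-selectin grains.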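 As to nuclei count: 100% = median nuclei count of all wells on the same plate.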 As to conditions: HUVEC TNFalpha-induced E-selectin immunofluorescence imaging, at 2 µM; inhibition: stronger effect = higher value; nuclei count: measured here: cell number, toxicity.
For test [4], the target named is Voltage-gated potassium channel subunit beta-2 (Rattus norvegicus) (UniProt P62483). Kind of test: inhibitors of rat Kvbeta2 reductase activity – biochemical, NADPH fluorescence, primary screen (AID 622;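 active = fluorescence slope higher than the sample average by over 3 SD, cut at about -0.22 in these data, passing the limit was not always enough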;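 also: slope of raw intensity against log time taken from 70 to 1610 s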). As to conditions: recombinant KvBeta, 4-cyanobenzaldehyde reduction, at 10 µM, stronger effect = higher value.
Voltage-gated potassium channel subunit beta-2 (Rattus norvegicus), sequence (P62483 whole entry, looked up): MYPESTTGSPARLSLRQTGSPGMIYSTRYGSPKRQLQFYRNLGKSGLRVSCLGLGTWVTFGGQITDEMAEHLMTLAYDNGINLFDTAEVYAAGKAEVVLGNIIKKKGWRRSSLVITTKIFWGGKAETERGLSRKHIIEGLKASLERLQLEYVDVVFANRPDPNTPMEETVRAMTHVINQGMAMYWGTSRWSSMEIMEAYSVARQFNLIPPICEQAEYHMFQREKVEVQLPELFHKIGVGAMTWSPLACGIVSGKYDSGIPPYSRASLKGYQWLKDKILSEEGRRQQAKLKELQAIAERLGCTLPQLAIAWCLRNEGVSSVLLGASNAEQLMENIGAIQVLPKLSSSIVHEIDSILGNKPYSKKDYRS
Test [5] shares this target. Kind of test: enhancers of rat Kvbeta2 NADPH turnover – biochemical, NADPH fluorescence, primary screen (AID 623;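 active = NADPH fluorescence slope more negative than the mean of all samples by about 3 SD, 99.7% confidence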;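 also: fluorescence intensity change per second fitted from 20 to 320 s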). As to conditions: Recombinant KvBeta, NADPH fluorescence decrease slope, 10 min; at 10 µM; stronger effect = lower value.
For test [6], the target named is Alpha-2C adrenergic receptor (Homo sapiens) (UniProt P18825). Kind of test: compounds altering alpha2C-coupled GIRK flux – cell-based, HEK293 alpha2C/GIRK1/2, thallium flux, primary screen (AID 624;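 active = fluorescence slope after compound addition differing from the mean of all screened samples at 99.7% confidence, in either direction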;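 also: slope of fluorescence ratio to pre-addition baseline per second over 15 to 24 s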). As to conditions: thallium flux BTC fluorescence, at 10 µM, actives lie on both sides.
Alpha-2C adrenergic receptor (Homo sapiens), sequence (P18825 whole entry, looked up): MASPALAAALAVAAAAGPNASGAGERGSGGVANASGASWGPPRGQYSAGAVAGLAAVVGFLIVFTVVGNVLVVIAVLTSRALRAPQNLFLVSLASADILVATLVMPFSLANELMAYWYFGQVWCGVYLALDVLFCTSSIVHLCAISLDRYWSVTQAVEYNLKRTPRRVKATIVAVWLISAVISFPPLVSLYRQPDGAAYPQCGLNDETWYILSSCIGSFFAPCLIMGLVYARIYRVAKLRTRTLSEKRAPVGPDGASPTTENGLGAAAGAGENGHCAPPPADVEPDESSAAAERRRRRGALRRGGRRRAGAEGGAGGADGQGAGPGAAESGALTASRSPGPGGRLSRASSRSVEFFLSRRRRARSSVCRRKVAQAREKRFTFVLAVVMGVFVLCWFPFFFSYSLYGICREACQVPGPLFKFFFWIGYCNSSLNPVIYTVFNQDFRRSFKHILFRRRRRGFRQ
The nature of test [7]: blockers of RIG-like receptor reporter activation – cell-based, Sendai virus stimulus, luciferase, 10K MLSCN set, TLR/RLR signaling modifier project, primary screen (AID 602276;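 active = inhibition at or above 50% at 10 µM; inactive = inhibition below 50%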;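 also: firefly luciferase from ISG56 promoter only with Renilla not read in this screen; 0% = Sendai virus plus DMSO and 100% = medium plus DMSO without virus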). As to conditions: HEK293 RL24 IRF3 luciferase reporter, at 10 µM, stronger effect = higher value. A general note: Reporter assays use an easily measured gene product as a stand-in for the process of interest.

The nature of test [8]: TLR3 IRF3 reporter activation blockers – cell-based, poly I:C stimulus, luciferase, 10K MLSCN set, primary screen (AID 602277;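 active = inhibition of the reporter signal at or above 50%; inactive = inhibition below 50%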). As to conditions: HEK293-TLR3 RL24 IRF3 luciferase reporter, at 10 µM, stronger effect = higher value.

Active and inactive are the calls of the source.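 The calls were made as follows, unless noted: active = visually confirmed hit in the image check and inhibition above 20%; inconclusive = visually confirmed hit but inhibition not above 20%; inactive = no visual hit in the image check.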

By inhibition is commonly meant the drop in the measured response relative to a control, in per cent. `COc1ccc(CN(C(=O)c2cccs2)c2nccs2)cc1OC`: the cell count in test [1] was 457. Besides, the inhibition is 3.9% (inactive) in test [1], -60.6% (inactive) in test [3], -2.48% (inactive) in test [7] and 21.6% (inactive) in test [8]. Further, in test [2], the inhibition of aggregation is -1.2% (inactive). Besides, the nuclei count was determined as 112% in test [2] and 111% in test [3]. Besides, in test [4], the fluorescence slope was -0.458 (inactive). Moreover, the NADPH fluorescence slope in test [5] is -3e-05 (inactive). For the same molecule, the slope in test [6] was 0.00675 (inactive).

Take `CN(C)CCCN1C(=O)c2oc3ccccc3c(=O)c2C1c1cccs1` (centres undefined): the cell count in test [1] was determined as 665. The inhibition is -1.2% (inactive) in test [1], -25.6% (inactive) in test [3], 7.52% (inactive) in test [7] and 8.07% (inactive) in test [8]. In test [2], the inhibition of aggregation was -8.2% (inactive). Further, the nuclei count stood at 107% in test [2] and 132% in test [3]. For the same molecule, in test [4], the fluorescence slope was -0.443 (inactive). In test [5], the NADPH fluorescence slope is 4e-06 (inactive). For the same molecule, the slope in test [6] is 0.00339 (inactive).

As for `CCOC(=O)C1=C(C)OC(N)=C(C#N)C1c1ccoc1` (centres undefined), the cell count in test [1] amounted to 558. The inhibition is -4.8% (inactive) in test [1], 24.7% (inactive) in test [3], 9.81% (inactive) in test [7] and 33% (inactive) in test [8]. The inhibition of aggregation in test [2] was -7.5% (inactive). The nuclei count came out at 81.3% in test [2] and 78.9% in test [3]. Besides, in test [4], the fluorescence slope was -0.428 (inactive). Further, the NADPH fluorescence slope in test [5] was -6.9e-05 (inactive). Also, the slope in test [6] is 0.00431 (inactive).

As for `CN(C)c1ccc(NC(=O)Cn2cc3c(n2)CCCC3)cc1`, the cell count in test [1] was determined as 757. Besides, the inhibition in test [1] was -11% (inactive); in test [3], -27.2% (inactive); in test [7], -2.34% (inactive); in test [8], -8.59% (inactive). Further, the inhibition of aggregation in test [2] is 17.1% (inactive). Also, the figures for the nuclei count in test [2] and in test [3] were 101% and 103%, respectively. The fluorescence slope in test [4] was -0.406 (inactive). Moreover, in test [5], the NADPH fluorescence slope is -4.3e-05 (inactive). In test [6], the slope is 0.00475 (inactive).

With `CCOC(=O)C1CCCN(C/C(O)=C(\C#N)c2nc(-c3ccc(Cl)cc3)cs2)C1` (centres undefined), the cell count in test [1] stood at 479. The inhibition was 1% (inactive) in test [1], -39.9% (inactive) in test [3], 14.3% (inactive) in test [7] and 2.09% (inactive) in test [8]. In test [2], the inhibition of aggregation was -6.9% (inactive). The values for the nuclei count in test [2] and in test [3] were 112% and 120%, respectively. Moreover, the fluorescence slope in test [4] was -0.499 (inactive). In test [5], the NADPH fluorescence slope was -3.4e-06 (inactive). The slope in test [6] was 0.00581 (inactive).

Regarding `O=C(CSc1nnc2ccccn12)c1ccccc1`, the cell count in test [1] amounted to 535. In addition, the inhibition in test [1] is 7.7% (inactive); in test [3], 23.4% (inactive); in test [7], -34.1% (inactive); in test [8], -86.4% (inactive). Besides, the inhibition of aggregation in test [2] is 2.2% (inactive). Further, the nuclei count in test [2] was 105%; in test [3], 70.9%. The fluorescence slope in test [4] is -0.46 (inactive). Moreover, the NADPH fluorescence slope in test [5] was 4e-05 (inactive). Moreover, the slope in test [6] was 0.00782 (inactive).

For `CN=C(Nc1ccc2c(c1)OCO2)SC1CC(=O)N(c2ccccc2)C1=O` (centres undefined), the cell count in test [1] turned out to be 699. Further, the inhibition in test [1] was 11% (inactive); in test [3] it was 7.9% (inactive); in test [7] it was 10% (inactive); in test [8], 17.2% (inactive). In test [2], the inhibition of aggregation was 6.4% (inactive). Moreover, the nuclei count stood at 95.4% in test [2] and 112% in test [3]. Moreover, the fluorescence slope in test [4] is -0.381 (inactive). The NADPH fluorescence slope in test [5] was -3.2e-05 (inactive). Further, the slope in test [6] was 0.00557 (inactive).

For the molecule `CN(C)CCNC(=O)c1ccc(COCC(F)(F)F)cc1`, in test [1], the cell count was 500. The inhibition in test [1] is -2.2% (inactive); in test [3], -22.6% (inactive); in test [7], 14.2% (inactive); in test [8] it was 9.51% (inactive). For the same molecule, in test [2], the inhibition of aggregation is -17.1% (inactive). For the same molecule, the nuclei count is 112% in test [2] and 99% in test [3]. Further, in test [4], the fluorescence slope was -0.408 (inactive). Moreover, in test [5], the NADPH fluorescence slope is -3.8e-05 (inactive). For the same molecule, in test [6], the slope is 0.00605 (inactive).

Turning to `CC(C)OC(=O)c1ccc(NC(=O)C2C3CC4OC(=O)C2C4C3)cc1` (centres undefined), in test [1], the cell count came out at 324. Also, the inhibition in test [1] was -10.5% (inactive); in test [3] it was -115% (inactive); in test [7], -44.9% (inactive); in test [8] it was -88.7% (inactive). Further, in test [2], the inhibition of aggregation is -9.4% (inactive). Also, the nuclei count turned out to be 103% in test [2] and 151% in test [3]. The fluorescence slope in test [4] was -0.327 (inactive). Also, in test [5], the NADPH fluorescence slope is -6e-05 (inactive). Besides, in test [6], the slope was 0.00657 (inactive).

Consider `O=C(Nc1nnc(COc2ccc(F)cc2)s1)c1cccs1`, for which the cell count in test [1] is 585. The inhibition is 7.2% (inactive) in test [1], -42.4% (inactive) in test [3], 12.6% (inactive) in test [7] and 6.8% (inactive) in test [8]. For the same molecule, in test [2], the inhibition of aggregation was 3.9% (inactive). The results for the nuclei count in test [2] and in test [3] were 126% and 104%, respectively. Also, in test [4], the fluorescence slope is -0.52 (inactive). Moreover, the NADPH fluorescence slope in test [5] was -2.5e-05 (inactive). In addition, the slope in test [6] was 0.0053 (inactive).

As to `Cc1c(C(=O)OC2CCC(C)CC2)[nH]c2c1C(=O)CCC2` (centres undefined), the cell count in test [1] was 625. Further, the inhibition in test [1] was -0.8% (inactive); in test [3], -31.8% (inactive); in test [7], -106% (inactive); in test [8] it was -256% (inactive). In addition, the inhibition of aggregation in test [2] is 23.7% (inactive). The nuclei count in test [2] stood at 81.6%; in test [3], 118%. Moreover, the fluorescence slope in test [4] is -0.56 (inactive). For the same molecule, the NADPH fluorescence slope in test [5] was 1.4e-05 (inactive). Besides, in test [6], the slope was 0.00619 (inactive).

Turning to `CC(=O)Nc1ccc2c(c1)nc(CCNC(=O)c1ccccc1)n2C`, in test [1], the cell count stood at 450. For the same molecule, the inhibition is 1.3% (inactive) in test [1], -62.8% (inactive) in test [3], 1.9% (inactive) in test [7] and 98.7% (active) in test [8]. Besides, in test [2], the inhibition of aggregation is -15.3% (inactive). Also, the nuclei count in test [2] stood at 92.7%; in test [3] it was 170%. For the same molecule, the fluorescence slope in test [4] is -0.54 (inactive). Besides, in test [5], the NADPH fluorescence slope is -4.9e-05 (inactive). In test [6], the slope was 0.00514 (inactive).

On to `CCc1cc2c(CN3CCN(CCO)CC3)cc(=O)oc2cc1O`, for which the cell count in test [1] worked out at 396. For the same molecule, the inhibition in test [1] is 1.3% (inactive); in test [3], -34.5% (inactive); in test [7], 17.8% (inactive); in test [8], 27% (inactive). Besides, the inhibition of aggregation in test [2] was -12.5% (inactive). For the same molecule, the nuclei count stood at 102% in test [2] and 60.8% in test [3]. In addition, the fluorescence slope in test [4] was -0.0121 (active). For the same molecule, the NADPH fluorescence slope in test [5] was 1.7e-06 (inactive). In addition, the slope in test [6] is 0.00408 (inactive).

For the molecule `CCOC(=O)c1cc2c(=O)n3ccccc3nc2n(CCCOC)c1=NC(C)=O`, the cell count in test [1] stood at 657. Besides, the inhibition is 11.2% (inactive) in test [1], -33.6% (inactive) in test [3], 1.75% (inactive) in test [7] and 9.93% (inactive) in test [8]. Also, the inhibition of aggregation in test [2] was 21.5% (inactive). Besides, the nuclei count in test [2] amounted to 94.4%; in test [3], 82.5%. Also, the fluorescence slope in test [4] was -0.133 (active). In test [5], the NADPH fluorescence slope was 1.2e-05 (inactive). Besides, the slope in test [6] was 0.00482 (inactive).
